According to PubChem BioAssay AID720504 (National Center for Advancing Translational Sciences (NCATS), 2013):
The campaign covered roughly 360,000 compounds. About 10,000 (2.8%) were called active. Roughly 4% stayed inconclusive and do not appear here. The list comes from a sample in which actives are over-represented; it also holds similar structures and randomly drawn compounds. Values without a mark were called inactive. Calls follow the shape of the dose curve; as a rule, active = well fitted inhibition curve with a large enough effect; inconclusive = small, poorly fitted or top-dose-only effect; inactive = flat fitted curve, though single readings scatter.

target: Serine/threonine-protein kinase PLK1 (Homo sapiens) (UniProt P53350); experiment: qHTS for Inhibitors of PLK1-PDB (polo-like kinase 1 - polo-box domain): Primary Screen; conditions: Plk1 PBD binding of FITC phosphopeptide, fluorescence polarization; also: nearly all actives have a fitted effect of over 65% in size; as to max response, negative = inhibition: series mostly up to about 57 µM
% is scaled to controls: 0 for no effect and ±100 for the full control effect; potency is read from the fitted curve at half-maximal effect.

Serine/threonine-protein kinase PLK1 (Homo sapiens), sequence (P53350 whole entry, looked up, the tested form may be a part): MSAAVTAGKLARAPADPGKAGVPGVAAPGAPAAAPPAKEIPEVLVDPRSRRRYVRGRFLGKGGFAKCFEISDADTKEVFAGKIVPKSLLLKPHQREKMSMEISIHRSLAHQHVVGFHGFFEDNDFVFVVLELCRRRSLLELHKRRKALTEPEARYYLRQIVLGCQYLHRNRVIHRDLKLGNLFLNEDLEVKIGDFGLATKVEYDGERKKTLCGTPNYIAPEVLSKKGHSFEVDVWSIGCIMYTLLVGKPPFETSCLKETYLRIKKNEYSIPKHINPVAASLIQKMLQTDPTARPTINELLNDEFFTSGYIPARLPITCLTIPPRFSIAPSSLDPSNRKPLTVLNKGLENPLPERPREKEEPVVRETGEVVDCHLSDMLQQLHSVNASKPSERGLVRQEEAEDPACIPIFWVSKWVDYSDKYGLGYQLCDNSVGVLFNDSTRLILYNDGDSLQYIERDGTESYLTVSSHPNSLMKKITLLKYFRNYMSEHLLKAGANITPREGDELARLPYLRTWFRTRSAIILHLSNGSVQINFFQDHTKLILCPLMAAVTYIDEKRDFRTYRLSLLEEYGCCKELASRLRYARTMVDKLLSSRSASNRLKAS

SMILES	max response, negative = inhibition	Potency
Cc1ccc(CN2CCN(Cc3ccc4ncccc4c3)CC2CCO)cc1 (stereo not drawn)	-1.02%	–
COc1ccc(CNC(=O)C(C)NCc2ccccc2Cl)cc1 (stereo not drawn)	5.25%	–
COc1ccc(C(=O)N2CCCCC2c2cc(C(=O)Nc3ccc(F)c(Cl)c3)no2)cc1 (stereo not drawn)	-10.1%	–
COc1cccc(-c2cc3nc(NCc4ccccc4OC)n(C)c(=O)c3s2)c1	3.07%	–
O=C(NCCOc1ccccc1)N1[C@H]2CC[C@@H]1C=C(c1ccc(F)cc1OCc1ccccc1)C2	-5.72%	–
COc1ccccc1C1C(C#N)=C(N)Oc2c1c(-c1ccccc1)nn2-c1ccccc1 (stereo not drawn)	-0.276%	–
CN[C@H]1C[C@H]2c3cc(Oc4ccccc4C)ccc3CCN2C(=O)[C@H]1[C@H](C)O	0.731%	–
CCOC(=O)c1ccc(Nc2cc3ccccc3c(=O)[nH]2)cc1	-11.1%	–
CCOc1ccc(-c2cc(C(=O)N/N=C/c3ccc(O)cc3)c3ccccc3n2)cc1	1.12%	–
COc1ccc(NC(=O)COC(=O)C2COc3ccccc3O2)cc1 (stereo not drawn)	-3.22%	–
CCOC(=O)C1CCCN(C(=O)c2ccc(N(C)C)cc2)CC1 (stereo not drawn)	-4.5%	–
CC(=O)c1cccc(-c2cnc3c(NC=O)cc(-c4cccc(C(=O)N(C)C)c4)cn23)c1	-7.52%	–
CCC(C)C(CO)NC(=O)/C=C/[C@H]1O[C@@H](n2cnc3c(NC(=O)c4ccccc4)ncnc32)[C@H](O)[C@@H]1O (stereo partly drawn)	-12%	–
CC1(C(=O)Nc2ccc3c(c2)OCCO3)CCN1C(=O)Cc1cc(F)ccc1F (stereo not drawn)	2.25%	–
CC1(C)CN(Cc2cccnc2)C(=O)[C@H]1CC(=O)Nc1ccc(Br)cc1	2.66%	–
CC1CCN(C(=S)c2ccc(-c3ccc(Cl)cc3Cl)o2)CC1	–	21.2 µM (active)
Cc1ccc(CSc2nsc(C)c2C#N)cc1	–	15 µM (active)
Cc1ccc(-n2c(SCC(=O)N/N=C/C=C/c3ccccc3[N+](=O)[O-])nc3ccccc3c2=O)cc1	1.55%	–
CC(=O)CSc1nc(CCc2ccccc2)c(C#N)c(=O)[nH]1	5.25%	–
CC1(C(=O)Nc2ccc3c(c2)OCCO3)CSCC(=O)N1CCOc1ccccc1 (stereo not drawn)	0.116%	–
COc1cccc(CSc2nc3nc(C)cc(C)n3n2)c1	-14.8%	–
Cc1ccc(C=O)c([B-](F)(F)F)c1	-2.89%	–
Cc1cc(C)c(NC(=O)CN2CCCCCC2)c(C)c1	-2.23%	–
COc1cc2ccc(C(C)=O)c(O)c2cc1OC	-1.98%	–
Cc1cccc(C)c1NC(=S)N1CCCCCC1	-6.23%	–
CCCc1cc(=O)oc2c(C)c(OCC(=O)Nc3ccccn3)ccc12	7.66%	–
CCCCCc1c(Cc2ccccc2)ncn1CCc1ccccc1OC	-12.9%	–

SMILES	max response, negative = inhibition	Potency
CCOC(=O)c1cc2n(c1N)-c1ccccc1C2=O	–	2.67 µM (active)
CCC(C)(C)NC(=O)C(c1ccc(OC)cc1)N(C(=O)CCC(=O)Nc1cc(C)on1)c1ccc(OC)cc1OC (stereo not drawn)	-9.49%	–
COc1cc(C(=O)OCCCN2CCOCC2)cc(OC)c1OC	0.976%	–
CCN(CC)S(=O)(=O)c1ccc(NC(=O)c2cnc(C)cn2)cc1	1.21%	–
CCC(C)CN1C(=O)CSCC1(C)C(=O)NCc1ccccc1 (stereo not drawn)	-12.2%	–
COc1cccc(CNC(=O)c2cccnc2Sc2ccc(Cl)cc2)c1	-0.639%	–
CCCCc1ccc(S(=O)(=O)NC(=O)C2(C)CCN2C(=O)c2c(C)noc2C)cc1 (stereo not drawn)	-12%	–
CCN(CC)S(=O)(=O)c1cccc(NC(=O)c2ccc(S(=O)(=O)N3CCCC3)cc2)c1	2.45%	–
CC(C(=O)NC1CCCC1)N(c1ccc(Oc2ccccc2)cc1)S(C)(=O)=O (stereo not drawn)	-1.83%	–
CCCCc1c(-c2ccc(Br)cc2)ncn1CCc1ccccc1OC	3.4%	–
Cc1cccc(NC(=O)c2nc(S(=O)(=O)Cc3ccccc3)ncc2Cl)c1	–	8.44 µM (active)
COCCNC(=O)C1C(=O)Nc2ccccc2C(=O)N1c1ccc2c(c1)OCCO2 (stereo not drawn)	-3.12%	–
CCOC(=O)Cc1c(C)nc2c(C#N)c(C)nn2c1C	–	18.9 µM (active)
O=C(COc1ccccc1)Nc1ccc(N2CCN(C(=O)c3cccs3)CC2)cc1	–	26.7 µM (active)
CN1C[C@@H](CO)O[C@@H](n2cnc3c(N4CCN(CCO)CC4)ncnc32)C1	2.3%	–
CCOc1ccc(OCC)c(NC(=O)CCS(=O)(=O)c2ccc(C)cc2)c1	-5.07%	–
c1ccc2sc(NN=C3CCCC3)nc2c1	–	26.7 µM (active)
COCCNc1nc(NCc2ccc(NC(C)=O)cc2)c2sccc2n1	-10.2%	–
O=C(NC(=S)Nc1ccc(Cl)c(C(=O)O)c1)c1cncc(Br)c1	-11.2%	–
O=C1C=C(c2ccc(Cl)cc2)C(=O)N1Nc1ccccc1	–	6.7 µM (active)
CS(=O)(=O)c1ccc(Cl)c(NC(=O)Nc2ccccc2)c1	–	23.8 µM (active)
Cc1coc2c(O)cc3c(c12)OC1(N2CCCCC2)C(=O)NCCCC31 (stereo not drawn)	–	15 µM (active)
CCn1c(SCC(=O)c2ccc(Cl)s2)nnc1-c1cccs1	-17.2%	–
CCn1c(/C=N/NC(=O)c2ccc(OC)cc2)nc2ccccc21	1.71%	–
COc1ccc(NC(=O)Cn2c(-c3ccc(OC)cc3)cn(-c3ccc(C)cc3)c2=O)cc1	-2.89%	–
CC(=O)Nc1ccc(CNc2nc(NCCN(C)C)nc3cc(-c4ccccc4)sc23)cc1	0.652%	–
